Results: PubChem BioAssay
Calls of active or inactive are those of the source.

Assays:
[1] = test system: Plasmodium falciparum Sir2 (PF13_0152, Sir2A); assay: Plasmodium falciparum Sir2A binding compounds – biochemical, small-molecule microarray, 635 nm fluorescence, primary screen (AID 1098); conditions: fluorescence 635 nm, higher = more signal;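 note: score merges spot fluorescence intensity with its signal-to-noise ratio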
[2] = probe aDKK1 binding to arrayed compounds – biochemical, biotinylated probe, 635/667 nm fluorescence, primary screen (AID 1099); conditions: small-molecule microarray, higher = more signal;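 note: score merges 667nm spot fluorescence with signal to noise across triplicate slides; reference of the scale not given here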
[3] = probe aCHRDL2 binding to arrayed compounds – biochemical, biotinylated probe, 635/667 nm fluorescence, primary screen (AID 1100); conditions: small-molecule microarray, higher = more signal
[4] = change in splice reporter luminescence, either direction, cell-based, HEK293, spliceosome inhibition project, primary screen (AID 1101); conditions: HEK293 splicing luciferase reporter, 24 h, higher = more signal, called active from +8 up or from −8 down;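 note: HEK293 cells carrying a splicing-competent luciferase reporter gene; test concentration not given here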
[5] = molecular target: Fibroblast growth factor 10 (Homo sapiens) (UniProt O15520); assay: compounds binding fibroblast growth factor 10 – biochemical, small-molecule microarray, 635 nm fluorescence, primary screen (AID 1102); conditions: FGF10 binding, fluorescence 635 nm, higher = more signal
Chain of Fibroblast growth factor 10 (Homo sapiens) (O15520 whole entry, looked up): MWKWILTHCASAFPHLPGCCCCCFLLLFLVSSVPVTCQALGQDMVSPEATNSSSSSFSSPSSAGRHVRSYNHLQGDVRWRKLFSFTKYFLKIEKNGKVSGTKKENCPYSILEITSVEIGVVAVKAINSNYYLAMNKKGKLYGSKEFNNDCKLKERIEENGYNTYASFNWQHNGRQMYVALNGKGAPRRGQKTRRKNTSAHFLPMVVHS

[6] = test system: glycogen synthase kinase-3 (GSK3A per assay name; protocol says GSK3B); assay: compounds binding glycogen synthase kinase-3 – biochemical, small-molecule microarray, 635 nm fluorescence, GSK3A, primary screen (AID 1103); conditions: fluorescence 635 nm, higher = more signal; note: the record names both GSK3A and GSK3B
[7] = molecular target: Epidermal growth factor receptor (Homo sapiens) (UniProt P00533); assay: compounds binding epidermal growth factor receptor – biochemical, small-molecule microarray, 635 nm fluorescence, primary screen (AID 1104); conditions: EGFR binding, higher = more signal;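 note: score merges 667 nm emission intensity with spot signal to noise over triplicate slides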
Chain of Epidermal growth factor receptor (Homo sapiens) (P00533 whole entry, looked up): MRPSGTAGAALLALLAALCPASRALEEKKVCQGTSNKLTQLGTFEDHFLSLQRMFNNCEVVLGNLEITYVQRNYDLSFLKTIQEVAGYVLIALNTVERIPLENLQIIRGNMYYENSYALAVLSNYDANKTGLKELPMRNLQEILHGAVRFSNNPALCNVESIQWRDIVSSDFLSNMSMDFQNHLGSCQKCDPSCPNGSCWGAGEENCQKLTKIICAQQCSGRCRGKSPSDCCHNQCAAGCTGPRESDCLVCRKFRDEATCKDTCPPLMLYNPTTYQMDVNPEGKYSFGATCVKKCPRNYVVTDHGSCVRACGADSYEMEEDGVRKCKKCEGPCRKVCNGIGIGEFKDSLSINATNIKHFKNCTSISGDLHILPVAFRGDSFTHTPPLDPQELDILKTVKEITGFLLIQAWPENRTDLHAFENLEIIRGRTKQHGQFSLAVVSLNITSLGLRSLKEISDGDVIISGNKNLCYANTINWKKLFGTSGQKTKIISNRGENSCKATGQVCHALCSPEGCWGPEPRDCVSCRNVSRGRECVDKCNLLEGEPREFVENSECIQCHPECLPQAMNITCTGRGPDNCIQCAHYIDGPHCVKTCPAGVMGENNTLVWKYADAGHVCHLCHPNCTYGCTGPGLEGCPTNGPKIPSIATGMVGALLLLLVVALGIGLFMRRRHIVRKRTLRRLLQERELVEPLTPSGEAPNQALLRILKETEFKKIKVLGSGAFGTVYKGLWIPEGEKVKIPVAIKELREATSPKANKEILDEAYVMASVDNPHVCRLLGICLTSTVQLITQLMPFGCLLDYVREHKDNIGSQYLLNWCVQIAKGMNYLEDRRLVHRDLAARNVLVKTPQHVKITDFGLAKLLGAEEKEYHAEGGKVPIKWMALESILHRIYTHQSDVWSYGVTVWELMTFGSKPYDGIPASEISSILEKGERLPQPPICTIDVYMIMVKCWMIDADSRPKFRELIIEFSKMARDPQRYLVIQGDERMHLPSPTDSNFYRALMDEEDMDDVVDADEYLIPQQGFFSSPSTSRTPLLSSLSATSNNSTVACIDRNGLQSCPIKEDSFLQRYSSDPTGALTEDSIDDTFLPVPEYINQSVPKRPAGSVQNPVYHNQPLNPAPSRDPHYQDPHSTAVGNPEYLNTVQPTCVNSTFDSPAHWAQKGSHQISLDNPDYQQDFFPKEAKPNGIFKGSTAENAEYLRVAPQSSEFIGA

[8] = molecular target: Follistatin-related protein 3 (Homo sapiens) (UniProt O95633); assay: compounds binding follistatin-related protein 3 – biochemical, small-molecule microarray, 635 nm fluorescence, primary screen (AID 1105); conditions: FSTL3 binding, higher = more signal;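 note: score merges emission near 667 nm and signal to noise per printed spot across three slides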
Chain of Follistatin-related protein 3 (Homo sapiens) (O95633 whole entry, looked up): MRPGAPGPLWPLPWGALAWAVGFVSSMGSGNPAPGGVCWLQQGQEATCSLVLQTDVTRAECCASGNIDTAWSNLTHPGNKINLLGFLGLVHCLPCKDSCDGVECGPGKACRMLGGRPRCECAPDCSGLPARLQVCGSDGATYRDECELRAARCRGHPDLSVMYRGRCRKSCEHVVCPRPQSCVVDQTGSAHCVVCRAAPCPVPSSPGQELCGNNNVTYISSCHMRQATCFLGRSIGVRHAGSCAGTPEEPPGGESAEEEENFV

[9] = molecular target: Dickkopf-related protein 1 (Homo sapiens) (UniProt O94907); assay: small molecules binding DKK1 protein – biochemical, small-molecule microarray, 635 nm fluorescence scan, primary screen (AID 1106); conditions: higher = more signal;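 note: score merges emission near 667 nm with signal to noise over three replicate slides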
Chain of Dickkopf-related protein 1 (Homo sapiens) (O94907 whole entry, looked up): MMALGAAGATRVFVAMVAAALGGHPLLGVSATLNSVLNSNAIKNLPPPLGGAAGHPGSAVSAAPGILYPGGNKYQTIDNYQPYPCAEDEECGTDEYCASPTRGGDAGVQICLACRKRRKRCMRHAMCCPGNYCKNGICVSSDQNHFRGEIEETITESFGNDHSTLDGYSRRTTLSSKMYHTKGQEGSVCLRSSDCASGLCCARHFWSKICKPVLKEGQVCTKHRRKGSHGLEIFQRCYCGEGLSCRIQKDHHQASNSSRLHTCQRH

[10] = test system: Inhibin beta A chain (activin A); assay: small molecules binding activin A – biochemical, small-molecule microarray, 635 nm fluorescence scan, primary screen (AID 1107); conditions: INHBA, higher = more signal;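 note: mouse activin A protein probed at 4.33 µg/mL on printed slides; score merges bound-protein fluorescence near 667 nm with spot signal-to-noise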

SMILES	composite z-score [1]	composite z-score [2]	composite z-score [3]	z-score [4]	composite z-score [5]	composite z-score [6]	composite z-score [7]	composite z-score [8]	composite z-score [9]	composite z-score [10]
CC(c1ccccc1)C(O)C1C=CC2C(=O)N(C)C(=O)C2N1NC(=O)OC(C)(C)C (stereo not given)	1.16	0.354	0.488	1.18 (inactive)	1.02	1.28	0.469	0.907	0.237	0.633
COC(=O)c1c(CC[C@@H](CO)NC(=O)N[C@@H](Cc2ccccc2)Cn2cc(-c3ccccn3)nn2)oc(C(=O)N2CCOCC2)c1C(=O)OC	0.327	-0.299	-0.247	0.373 (inactive)	0.136	-0.27	-0.002	0.172	-0.296	0.119
O=C1O[C@H](c2ccccc2)[C@H](c2ccccc2)N2[C@H]1[C@@H](C(=O)NC[C@H](O)c1ccccc1)[C@]1(C(=O)Nc3ccc(C#CC4=CCCCC4)cc31)[C@H]2c1ccccc1OCCO	0.312	0.697	0.722	-1.74 (inactive)	0.439	1.13	0.208	0.627	0.359	1.06
COC(=O)[C@@]1(Cc2ccc(OC)cc2)[C@H]2c3cc(C(=O)N4CCCC4)n(CCc4ccc(O)c(O)c4)c3C[C@H]2CN1C(=O)c1ccccc1	1.49	0.845	1.35	-0.73 (inactive)	0.0136	0.0777	-0.352	-0.269	-0.45	1.76
C=CCNC(=O)[C@@H]1[C@H]2C(=O)O[C@H](c3ccccc3)[C@H](c3ccccc3)N2[C@H](c2ccc(OCCO)cc2)[C@@]12C(=O)N(C(=O)OCCOC)c1ccc(C#CCNC(N)=O)cc12	1.43	0.478	0.747	0.184 (inactive)	0.704	0.549	0.555	0.898	0.554	1.2
COc1cc2c(cc1O)C(c1cccs1)N(Cc1ccc([N+](=O)[O-])o1)CC2 (stereo not given)	1.15	0.728	0.27	-0.505 (inactive)	0.876	0.0693	-0.033	-0.0839	-0.466	-0.131
C[N+](C)(C)CCCC[C@@H]1NC(=O)[C@@H]2C[C@H](C(=O)NCCCCCN)[C@H](c3ccc(O)cc3)N2C1=O	1.55	1.16	0.808	-1.1 (inactive)	1.42	1.29	0.024	0.878	0.308	0.199
CO[C@H]1O[C@H](CO)[C@@H](OC(=O)Nc2ccc(Br)cc2)[C@@H]2OC(=O)[C@H](Cc3cccc(Br)c3)C/C=C/C[C@@H](Cc3cccc(Br)c3)C(=O)O[C@@H]12	0.272	-0.157	0.179	-0.838 (inactive)	0.383	-1.05	-0.461	0.285	-0.0367	0.0396
